From PubChem BioAssay AID1117263 (The Scripps Research Institute Molecular Screening Center, 2014)
In all, about 2,300 compounds went through this assay and about 300 (13%) were called active.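 The calls were made as follows: active = mean inhibition of the replicates above the hit cutoff set in the primary screen (cut at about 17% in these data); inactive = the rest.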 Only a sample is shown.

molecular target: Sialate O-acetylesterase (Homo sapiens) (UniProt Q9HAT2); experiment: sialate O-acetylesterase blockers re-tested – biochemical, fluorescence polarization, FP-Rh probe, triplicate, confirmation (AID 1117263); details: SIAE FP-Rh activity-based probe, at 9.66 µM, hits give high values;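 also: 0% = SIAE with DMSO and probe and 100% = probe without SIAE; inhibitors lower polarization as more probe stays unbound to SIAE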
Sequence (Q9HAT2 whole entry, looked up): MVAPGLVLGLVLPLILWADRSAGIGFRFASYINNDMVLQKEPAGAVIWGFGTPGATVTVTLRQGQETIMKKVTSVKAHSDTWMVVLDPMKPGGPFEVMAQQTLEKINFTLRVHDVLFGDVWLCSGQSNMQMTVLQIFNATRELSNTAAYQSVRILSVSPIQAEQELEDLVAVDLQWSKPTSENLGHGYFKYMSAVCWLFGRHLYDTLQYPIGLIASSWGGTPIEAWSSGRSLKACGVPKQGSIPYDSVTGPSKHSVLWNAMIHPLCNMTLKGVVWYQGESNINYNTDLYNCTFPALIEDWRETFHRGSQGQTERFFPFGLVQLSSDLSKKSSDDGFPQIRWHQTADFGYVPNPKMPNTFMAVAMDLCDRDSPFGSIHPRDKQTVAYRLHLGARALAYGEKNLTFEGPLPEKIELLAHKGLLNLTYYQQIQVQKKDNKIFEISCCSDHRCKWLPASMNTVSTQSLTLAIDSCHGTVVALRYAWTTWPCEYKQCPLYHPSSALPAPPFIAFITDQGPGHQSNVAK

Row | Structure (SMILES) | inhibition
1 | CCOc1ccc(Nc2nc(Cc3nnc(SCC(=O)NC4CCCC4)n3C)cs2)cc1 | 5.78% (inactive)
2 | CCOC(=O)C(=O)C1C(=O)Nc2ccccc21 (centres undefined) | 6.34% (inactive)
3 | COc1ccc(/C=N/NC(=O)c2ccncc2)cc1CN1CCCc2ccccc21 | 22.8% (active)
4 | Oc1ccc(/C=N/N(Cc2ccccc2)c2ccccc2)cc1 | 9.47% (inactive)
5 | O=C(Nc1ccccc1N1CCCC1)c1ccc(F)c(S(=O)(=O)N2CCOCC2)c1 | -3.75% (inactive)
6 | CC(C)c1cc(N=O)cc(C(C)C)c1O | -26.2% (inactive)
7 | Cc1cc2ccccc2n1CCNC(=O)COc1ccc2ccccc2c1 | 9.71% (inactive)
8 | CC(NS(=O)(=O)c1ccc(Cl)cc1)C(=O)Nc1ccc2c(c1)OCCO2 (centres undefined) | -0.44% (inactive)
9 | C[C@@H]1O[C@@H](OC[C@H]2O[C@@H](Oc3c(-c4ccc(O)cc4)oc4cc(O)cc(O)c4c3=O)[C@H](O)[C@@H](O)[C@@H]2O)[C@H](O)[C@H](O)[C@H]1O | 6.07% (inactive)
10 | CC(C)/C=N/NC(=O)c1cc(Br)ccc1O | 4.2% (inactive)
11 | Cc1ccc(/C=N/NC(=O)c2cc3ccccc3cc2O)o1 | 3.65% (inactive)
12 | CCN(C(=O)COC(=O)C1CCN(S(=O)(=O)c2ccc(C)c(C)c2)CC1)C1CCS(=O)(=O)C1 (centres undefined) | 2.26% (inactive)
13 | CNC(=S)N/N=C/c1cn(Cc2ccc(C)cc2)c2ccccc12 | 9.36% (inactive)
14 | O=c1[nH]n(-c2ccc([N+](=O)[O-])cc2)c(=O)c2ccccc12 | 19% (active)
15 | O=C1CCN(C(=S)NCCc2ccccc2)CC1 | -3.6% (inactive)
16 | Oc1ccc(N=Cc2sc3ccccc3c2Cl)cc1 | -0.14% (inactive)
17 | Cc1[nH]c2ccccc2c1C(=O)CSCC(=O)O | -9.03% (inactive)
18 | CNC(=S)NNC(=O)c1oc2nc(-c3ccccc3)cc(-c3ccco3)c2c1N | 3.72% (inactive)
19 | Cc1ccc(NC(=S)NCCN2CCOCC2)cc1 | 2.38% (inactive)
20 | CC(C)(O)C#Cc1ccc(C(=O)N2CCC(C(N)=O)(N3CCCCC3)CC2)cc1 | 2.82% (inactive)
21 | CC(C)CCNC(=O)C1CCCN(S(=O)(=O)c2ccc(F)cc2)C1 (centres undefined) | 1.12% (inactive)
22 | Cc1nc2cc(NCc3cccs3)ccc2n1C | -2.47% (inactive)

Row | Structure (SMILES) | inhibition
23 | CCC(C)c1ccc(O)c(/C=N/O)c1 (centres undefined) | 8.65% (inactive)
24 | O=C(CSc1ccc(-c2ccco2)nn1)Nc1cccc(F)c1 | 0.25% (inactive)
25 | O=C1CC(c2ccccc2)=NN1c1ccc([N+](=O)[O-])cc1 | -0.43% (inactive)
26 | Cc1ccc(C2Nc3cccc4cccc(c34)N2)cc1 | 7.48% (inactive)
27 | COc1cc(/C=N\Nc2nc(-c3cccs3)c(NC(C)=O)s2)ccc1O | 13.2% (inactive)
28 | S=C(NCCCc1cnc[nH]1)NCCCN(Cc1ccc(Cl)c(Cl)c1)c1ccc(Br)cn1 | 30.6% (active)
29 | CCCCC[C@H](C)N1C[C@@H](COCc2ccccc2)Oc2cc(N3CC[C@@H](N(C)C)C3)ccc2S1(=O)=O | 23.2% (active)
30 | CCn1c(SC)nc(O)c(C(c2ccc(OC)c(O)c2)c2c(O)nc(SC)n(CC)c2=O)c1=O | -4.61% (inactive)
31 | CCOC(=O)c1c(C)nn(-c2ncccc2NC(=O)CCC(=O)O)c1C | -3.52% (inactive)
32 | CCOc1cc(N2CCOCC2)c(OCC)cc1NC(=O)COc1cccc2cccnc12 | 8.9% (inactive)
33 | CC1CCCCC1NC(=O)/C(C#N)=C/C=C/c1ccccc1[N+](=O)[O-] (centres undefined) | -0.36% (inactive)
34 | C/C=C/c1ccc(OCC(=O)OCC(=O)Nc2c(C)nn(-c3ccccc3)c2C)c(OC)c1 | 3.24% (inactive)
35 | CN(CC(=O)Nc1cccc(F)c1)CC(=O)Nc1cccc([N+](=O)[O-])c1 | 1.24% (inactive)
36 | Cc1ccc(N=C2NC(=O)/C(=C/C=C/c3ccco3)S2)cc1C | -34.3% (inactive)
37 | CCOC(=O)C1Sc2[nH]c(=O)sc2C(c2ccc(Cl)cc2)C1C(=O)OCC (centres undefined) | 5.84% (inactive)
38 | O=C(N/N=C/c1ccc(O)c2ccccc12)c1cccnc1 | -1.25% (inactive)
39 | CCCCn1c(N)c(N(CC(C)C)C(=O)CSc2ccc([N+](=O)[O-])cc2)c(=O)[nH]c1=O | 4.78% (inactive)
40 | CC1(C)C/C(=C(/C#N)C(N)=O)CCO1 | -3.01% (inactive)
41 | Cn1c(NN)nc2sc3c(c2c1=O)CCC3 | 11.8% (inactive)
42 | CCN(CC)CCCC(C)n1c2nc(=O)[nH]c(=O)c-2nc2cc(Cl)ccc21 (centres undefined) | 25.5% (active)
43 | COC(=O)C(C)Sc1ccc2nnc(-c3cccc(F)c3)n2n1 (centres undefined) | -0.98% (inactive)
44 | O=C(CC[C@H]1O[C@@H](n2ccc(=O)[nH]c2=O)[C@H](O)[C@@H]1O)N[C@H](Cc1ccccc1)C(=O)NCCCN1CCCC1=O | 32.5% (active)

Row | Structure (SMILES) | inhibition
45 | O=C(NNc1c2ccccc2nc2ccccc12)c1cc2ccccc2cc1O | 13.8% (inactive)
46 | COc1cccc(/C=N/Nc2cc(C)nc(-c3ccccc3O)n2)c1O | -14.6% (inactive)
47 | Cc1ccc(OCC(=O)Nc2ccc(-c3nnc(-c4ccco4)o3)cc2)cc1 | -15.4% (inactive)
48 | O=C(NC(=S)Nc1ccc(NC(=O)c2cccs2)cc1)c1ccc([N+](=O)[O-])cc1 | 15.2% (inactive)
49 | CCOc1ccc(Cn2c(SCCCCC#N)nc3c2c(=O)n(C)c(=O)n3C)cc1OCC | 3.27% (inactive)
50 | CC(C)=CCCC1(C)C=Cc2c(ccc3c2[nH]c2cc(O)c(C)cc23)O1 (centres undefined) | 2.11% (inactive)
51 | CCOC(=O)C1=C(c2ccccc2)O/C(=C(/C(=O)OC)C(F)(F)F)S1 | -7.25% (inactive)
52 | Cc1ccc(C(=O)N/C(=C/c2ccc(-c3cccc([N+](=O)[O-])c3)o2)C(=O)NCCCN(C)C)cc1 | 0.77% (inactive)
53 | Cc1nc(-c2ccc(Cl)cc2)sc1C(=O)NN | -2.12% (inactive)
54 | NNc1nc2c(Cl)cccc2s1 | 5.82% (inactive)
55 | O=C(NN=C1CCC(=NNC(=O)c2cccnc2)CC1)c1cccnc1 | 6.57% (inactive)
56 | CC(=O)Nc1ccc(Nc2cc(C)nc(Nc3ccc(NC(C)=O)cc3)n2)cc1 | 4.83% (inactive)
57 | O=C(Nc1cccc(Cc2ccccc2)c1)Nc1ccc2nc([C@@H]3O[C@H](CO)[C@@H](O)[C@H](O)[C@H]3O)[nH]c2c1 | 10.5% (inactive)
58 | COc1ccc(C2OCC3(CO2)SC(=O)NC3=O)cc1OC (centres undefined) | -9.1% (inactive)
59 | CCn1c(=O)n(CC)c2cc(N3CCCC3)c(NC(=O)c3ccccc3Br)cc21 | 2.42% (inactive)
60 | O=C1CCCC(O)=C1N=Nc1ccc(S(=O)(=O)N2CCOCC2)cc1 | 3.36% (inactive)
61 | CC(=O)Nc1ccc(S(=O)(=O)Nc2ccc(N3CCCCC3)cc2)cc1 | 4.68% (inactive)
62 | Oc1ccccc1C1=NN(c2ccccc2)C(c2ccccc2)C1 (centres undefined) | 6.69% (inactive)
63 | CCOc1ccc(NC(=O)C/C(C)=N/NC(=O)Cc2cccs2)cc1 | 4.73% (inactive)
64 | CCOC(=O)C1=C(C)N=C2c3ccccc3C(=O)C2C1c1ccc(Br)cc1 (centres undefined) | 7.01% (inactive)
65 | Nc1ccc2nc3c(=O)[nH]c(=S)[nH]c3nc2c1 | 32.7% (active)
66 | COc1ccc(-c2cc(C(=O)NC(Cc3c[nH]c4ccccc34)C(=O)O)c(C)o2)cc1OC (centres undefined) | 10.6% (inactive)

Row | Structure (SMILES) | inhibition
67 | COc1cc(C(=O)Nn2c(O)c(C3=c4ccccc4=NC3=O)sc2=S)ccc1O | 34.8% (active)
68 | O=C(N/N=C/c1sc(N2CCCCC2)nc1-c1cccs1)c1cccnc1 | 16.6% (inactive)
69 | Oc1ccc(N=Cc2c(O)ccc3ccccc23)cc1 | -1.4% (inactive)
70 | O=C(O)c1ccccc1N=N/C(=N/Nc1cc(S(=O)(=O)O)ccc1O)c1ccccc1 | 9.57% (inactive)
71 | COCCOC(=O)c1sc(=S)n(CCOC)c1N | 9.71% (inactive)
72 | COc1ccc(N2CCN(c3ccc([N+](=O)[O-])nc3)CC2)cc1 | 8% (inactive)
73 | NS(=O)(=O)c1ccc(NC(=O)COC(=O)c2c3c(nc4ccccc24)/C(=C\c2ccc4c(c2)OCO4)CCC3)cc1 | -152% (inactive)
74 | COc1ccc(NC(=O)/C(N=Nc2cccc(S(=O)(=O)Nc3ccc(SC(F)F)cc3)c2)=C(\C)O)cc1 | -11.2% (inactive)
75 | COc1ccc2nc(Nc3nc4cc5c(cc4s3)OCCO5)sc2c1 | 0.67% (inactive)
76 | c1ccc2[nH]c(-c3nc4ccccc4[nH]3)nc2c1 | 5.66% (inactive)
77 | CN1c2ccc(C=O)c3c(C=O)ccc(c23)N(C)C1(C)C | 4.27% (inactive)
78 | COc1ccc(C2C(C(C)=O)=C(O)C(=O)N2CCc2c[nH]c3ccccc23)cc1 (centres undefined) | 0.13% (inactive)
79 | S=C(Nc1ccc(Br)cc1)NC1CCN(Cc2ccccc2)CC1 | 2.28% (inactive)
80 | CCOc1ccc(Nc2nc(Cc3nnc(SCC(=O)c4ccc(C)cc4)o3)cs2)cc1 | 5.41% (inactive)
81 | Cc1nc2ccc(C(=O)N3CCSCC3)cc2s1 | -7.27% (inactive)
82 | NNC(=O)c1oc2nc(-c3ccccc3)cc(-c3ccco3)c2c1N | 56% (active)
83 | COC(=O)C1=C(NC(=O)C(C)(C)C)CCS1 | 0.95% (inactive)
84 | CNS(=O)(=O)c1ccc2c(c1)[nH]c(=S)n2C | 8.04% (inactive)
85 | Cn1cccc1/C=N/NC(=O)CNc1cccc2ccccc12 | 5.62% (inactive)
86 | COc1ccc2[nH]c(=S)cc(C)c2c1 | -5.42% (inactive)
87 | Cc1cc2ccccn2c1C(=O)c1cccc(F)c1 | -0.9% (inactive)
88 | CC(=O)CSc1nnc(CSc2ncccn2)n1C1CCCCC1 | -1.2% (inactive)

Row | Structure (SMILES) | inhibition
89 | CC(=O)Nc1cccc([N+](=O)[O-])c1 | 1.2% (inactive)
90 | COc1ccc(Cc2nc3ccc(C(=O)N4CCC(N(C)C)C4)cc3o2)cc1 (centres undefined) | -0.71% (inactive)
91 | Nc1ncnc2c1ncn2[C@@H]1O[C@H](C(=O)NCC(F)(F)F)[C@@H](O)[C@H]1O | 44.1% (active)
92 | Oc1ccc(C2Nc3cccc4cccc(c34)N2)cc1 | 29.6% (active)
93 | CN(Cc1ccc(C(F)(F)F)cc1)C(=O)[C@H]1O[C@@H](n2cnc3c(N)ncnc32)[C@H](O)[C@@H]1O | 68.3% (active)
94 | COc1ccccc1/C=C/C=N/NC(=O)CN1CCN(Cc2ccccc2)CC1 | -1.91% (inactive)
95 | Cc1cccc(C)c1NC(=O)CN(C)C(=O)CCC(=O)c1ccccc1 | -0.52% (inactive)
96 | O=C(O)Cc1sc(-c2ccccc2)nc1-c1cccs1 | -3.2% (inactive)
97 | CCOC(=O)/C(N=Nc1cc(C(=O)O)cc(C(=O)O)c1)=C(\O)CCl | 2.21% (inactive)
98 | Oc1ccc(CNc2ccccc2O)cc1 | -1.96% (inactive)
99 | CCOC(=O)N1CCN(C(=O)CSc2ccc(Cl)cc2)CC1 | -2.01% (inactive)
100 | C=CCN1C(=O)[C@@H](CC(=O)NCC2CCCCC2)[C@]2(C(=O)OC)CCCCC=C12 | 4.13% (inactive)
101 | Oc1ccc2ccc3cccc[n+]3c2c1 | 4.67% (inactive)
102 | Cc1ccc(Nc2nc(-c3ccc(O)cc3O)cs2)nc1 | 9.2% (inactive)
103 | COc1ccc(-c2csc(Nc3ccc(O)cc3)n2)cc1 | 2.15% (inactive)
104 | CN(C)c1ccc(N/C=C/C(=O)C(F)(F)F)cc1 | 2.35% (inactive)
105 | Cc1cccc(C2c3c(n(C)c(=O)n(C)c3=O)N=C3c4ccccc4C(=O)C32)c1 (centres undefined) | -3.19% (inactive)
106 | Cc1ccnc(NS(=O)(=O)c2ccc(NC(=O)c3ccc(S(=O)(=O)N4CCOCC4)cc3)cc2)n1 | 1.77% (inactive)
107 | COc1ccc(OC)c(CN2CCN(C(=O)CNC(=O)c3cc(C)cc(C)c3)CC2)c1 | -0.63% (inactive)
108 | CCOc1ccccc1Nc1ccc(C(=O)O)cc1[N+](=O)[O-] | -0.47% (inactive)
109 | COc1ccc(CCNc2ncnc3nc[nH]c23)cc1OC | -2.94% (inactive)
